GLS inh: qHTS for Inhibitors of Glutaminase (GLS); Glutaminase kidney isoform, mitochondrial (Homo sapiens), O94925; GLS enzymatic activity, qHTS titration; Potency, µM (top dose mostly 45.5 µM), inactives show top-dose activity change, negative = inhibition, actives largely listed as inhibitors; hit rate 0.21% among 410,000; AID 624170, 2012; further: on the % scale 0 is the no-effect control and ±100 the full control effect
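hKGA in 45 mM KH2PO4 pH 8.2, 0.02% Tween-20 with pin-transferred compounds; 1 mM L-glutamine (stock) plus glutamate oxidase/HRP/Amplex Red coupling added. Fluorescence read initially and after 30 min at RT.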
PGK inhibitor: qHTS Assay to Find Inhibitors of Phosphoglycerate Kinase. PGK/GAPDH coupled, Kinase-Glo luminescence, 60 min. Potency, µM (doses to about 57.5 µM), inactives show at the top dose activity change, negative = inhibition, usual class: inhibitors. hit rate 0.043% among 380,000. AID 602233, 2012; further: on the % scale 0 is the no-effect control and ±100 the full control effect; nearly all actives have a fitted effect of over 60% in size
Target sequence (P07378 whole entry, looked up): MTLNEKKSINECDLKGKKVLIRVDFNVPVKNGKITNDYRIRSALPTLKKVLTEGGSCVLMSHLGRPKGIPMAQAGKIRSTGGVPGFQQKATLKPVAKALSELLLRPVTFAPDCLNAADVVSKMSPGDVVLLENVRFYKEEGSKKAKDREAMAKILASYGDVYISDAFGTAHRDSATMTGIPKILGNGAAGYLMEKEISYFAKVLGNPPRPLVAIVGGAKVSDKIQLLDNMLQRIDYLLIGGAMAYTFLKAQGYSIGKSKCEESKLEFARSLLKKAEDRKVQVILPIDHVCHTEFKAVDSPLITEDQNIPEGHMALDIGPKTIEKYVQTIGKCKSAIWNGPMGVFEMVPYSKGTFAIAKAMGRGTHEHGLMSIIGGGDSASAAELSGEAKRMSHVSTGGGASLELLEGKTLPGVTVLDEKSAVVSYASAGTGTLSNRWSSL
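Recombinant glycosomal PGK reaction used 1,3-bisphosphoglycerate generated in-well by GAPDH (100nM final) in 100mM TEA pH 7.6, 5mM MgCl2, 0.01% Tween-20. After 60 minutes at room temperature, ATP was read by Kinase-Glo Plus luminescence end-point.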
RECQ1 helicase: qHTS Assay for Inhibitors of RecQ-Like Dna Helicase 1 (RECQ1) | ATP-dependent DNA helicase Q1 (Homo sapiens), P46063 | RECQ1 DNA unwinding, red fluorescence kinetic read | Potency, µM (highest dose often 57.3 µM), for inactives: at the top dose activity, negative = inhibition, usual class: inhibitors | hit rate 0.54% among 240,000 | AID 2549, 2010;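 further: plate controls were vehicle for no effect and no enzyme for full effect; nearly all actives have a fitted effect of over 30% in size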
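50 nM RECQ1T1 preincubated 15 min with compound in Tris pH 8.0 buffer with MgCl2, DTT, Tween-20 and 2.5 ug/ml poly(dI-dC); started with 200 nM TAMRA/BHQ-2 forked duplex and 2 mM ATP. Unwinding read as fluorescence (525/598 nm), two reads 2 h apart.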
FEN1 inh-1: qHTS Assay for the Inhibitors of Human Flap endonuclease 1 (FEN1); P39748; Recombinant FEN1 flap cleavage, fluorescence, 15 min; Potency, µM (doses to about 114 µM), for inactives: top-dose activity change, negative = inhibition, usual class: inhibitors; hit rate 0.35% among 390,000; further: on the % scale 0 is the no-effect control and ±100 the full control effect; nearly all actives have a fitted effect of over 65% in size
Target sequence (P39748 whole entry, looked up): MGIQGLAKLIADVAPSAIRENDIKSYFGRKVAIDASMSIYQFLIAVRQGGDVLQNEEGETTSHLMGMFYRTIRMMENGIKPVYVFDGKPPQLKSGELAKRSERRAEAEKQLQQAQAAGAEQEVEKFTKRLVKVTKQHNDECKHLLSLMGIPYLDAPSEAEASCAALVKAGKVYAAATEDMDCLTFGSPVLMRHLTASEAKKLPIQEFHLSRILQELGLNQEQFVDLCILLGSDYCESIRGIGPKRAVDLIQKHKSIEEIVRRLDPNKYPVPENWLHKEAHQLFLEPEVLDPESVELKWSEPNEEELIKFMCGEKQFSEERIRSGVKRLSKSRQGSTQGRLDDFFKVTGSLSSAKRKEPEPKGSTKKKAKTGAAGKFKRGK
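Compounds are tested as a concentration series against 10 nM FEN1; after a 15 min room-temperature preincubation, 50 nM substrate starts cleavage, with plate reads at 0 and 15 min. Normalized responses are fitted by a Hill equation.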
APEX1 inh: qHTS Assay for Inhibitors of the Human Apurinic/apyrimidinic Endonuclease 1 (APE1) | DNA repair nuclease/redox regulator APEX1 (Homo sapiens), P27695 | recombinant APE1, TAMRA/BHQ-2 abasic DNA cleavage fluorescence | Potency, µM (top dose mostly 65.8 µM), for inactives: at the highest dose activity change, negative = inhibition, usual class: inhibitors | hit rate 0.35% among 350,000 | AID 2517, 2012;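 further: plate controls were vehicle for no effect and reference inhibitor for full effect; nearly all actives have a fitted effect of over 55% in size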
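Compound pre-exposure to 0.75 nM APE1, 15 min at ambient temperature. Reaction initiated with 50 nM TAMRA/BHQ-2 THF substrate, read immediately in kinetic mode, 525 nm excitation, 598 nm emission.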
BLM helicase inh: qHTS Assay for Inhibitors of Bloom's syndrome helicase (BLM) | AID 2528, 2010 | recombinant BLM DNA unwinding, fluorescence dequenching | hit rate 0.2% among 350,000 | Potency, µM (top dose mostly 56.1 µM), inactives show at the highest dose activity change, negative = inhibition, actives largely listed as inhibitors;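 further: plate controls were vehicle for no effect and no enzyme for full effect; nearly all actives have a fitted effect of over 35% in size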
FEN1 inh-2: qHTS Assay for the Inhibitors of FEN1: Confirmatory Assay for Cherry-picked Compounds; shares compounds with FEN1 inh-1; FEN1 flap cleavage, TAMRA/BHQ2 fluorogenic DNA substrate; Potency, µM, usual class: inhibitors; hit rate 79% among 880; AID 720498, 2013; further: nearly all actives have a fitted effect of over 60% in size
An asterisk follows results filed as active; i = inactive; ? = inconclusive; . = no result shown; [ ] = remark or other dose. Only some compounds are listed: those with a hit (about 0.86% of all), similar ones and a draw of the others. The call rests on the fitted dose curve; in most records, active means well fitted curve in the direction sought with a large enough effect; inconclusive means small, poorly fitted or top-dose-only effect, or another doubt; inactive means no such curve, though single readings can be large; an effect the other way counts as inactive or inconclusive. Potency means the concentration at half of the fitted maximal effect.

SMILES	GLS inh	PGK inhibitor	RECQ1 helicase	FEN1 inh-1	APEX1 inh	BLM helicase inh	FEN1 inh-2
Ic1ccc(Nc2nc(NCCN3CCOCC3)nc(N3CCCC3)n2)cc1	.	.	.	-26.6%	.	.	.
Cc1ccc2oc(=O)c(/C=C(\O)C(C)(C)C)nc2c1	-22.2%	i	-24.7%	50.1µM*	16.7%	0.3%	33.8*
COc1ccc2cc(C(=O)N/N=C/c3sc4ccccc4c3O)ccc2c1	8.8%	i	-16.5%	-2.2%	-4.0%	-5.3%	.
Cc1cc(C(=O)CSc2nnc(-c3ccccc3F)o2)c(C)n1Cc1cccs1	0.3%	6.4%	?	2.8%	?	-4.9%	.
Cc1ccccc1NC(=O)CN1C(=O)N/C(=C\c2ccccc2OCc2ccc(C(=O)O)cc2)C1=O	-2.0%	?	.	?	?	-18.2%	84.9*
O=C(O)c1cc(NC(=O)c2ccc([N+](=O)[O-])cc2)cc(NC(=O)c2ccc([N+](=O)[O-])cc2)c1	5.7%	-7.3%	.	?	-9.4%	-14.1%	?
CCOc1ccccc1NC(=O)CSc1nc2ccccc2c2nc(CCn3cncc3C)nn12	-21.8%	13.2%	.	-25.1%	.	-5.4%	?
NS(=O)(=O)c1ccc(N=Nc2c(O)c(C(=O)O)cc3ccccc23)cc1	-15.2%	-7.9%	-22.7%	?	-6.6%	-13.3%	?
O=C(COC(=O)c1ccc([N+](=O)[O-])o1)NCc1ccccc1	8.7%	-8.2%	.	?	-10.8%	.	13.5*
CCN1/C(=C/c2ccc3cc(C)ccc3[n+]2CC)Sc2ccccc21	-5.2%	-13.4%	?	?	-10.7%	4.6%	19*
CN(C)CCCN1C(=O)c2cccc3c([N+](=O)[O-])ccc(c23)C1=O	4.2%	-0.5%	i	50.1µM*	-15.6%	104.8%	33.8*
CCN(CCCNc1cc2c(c(N)c1S(=O)(=O)O)C(=O)c1ccccc1C2=O)c1ccccc1	23.8%	?	.	.	.	.	?
Cc1ccc(S(=O)(=O)N2CCCCC2)cc1NC(=O)Cc1cccs1	6.6%	i	.	-8.5%	18.4%	.	.
CNc1ccc2c3c(cccc13)C(=O)N(C)C2=O	-0.5%	-9.7%	.	?	-28.2%	2.2%	?
CCOC(=O)C1=C(O)C(=O)C(C(=O)OCC)C1 (stereo unspecified)	12.9%	-3.8%	.	4.47µM*	.	.	8.49*
O=C(COC(=O)c1ccc([N+](=O)[O-])o1)Nc1ccc2c(c1)OCO2	16.7%	6.6%	.	?	-37.2%	.	19*
COc1ccc(NC(=O)CN2C(=O)N/C(=C\c3cccn3-c3ccc(C(=O)NC#N)cc3)C2=O)cc1	.	.	.	.	.	.	42.6*
CC(C)[C@H](NC(=O)OC(C)(C)C)[C@@H](O)CC(=O)C(C)(C)C	.	.	3.9%[11.5 µM]	.	41.0%[12.4 µM]	1.8%[12.4 µM]	.
c1nc(N2CCC(N3CCCC3)CC2)c2cc(-c3ccc4c(c3)OCO4)ccc2n1	.	.	.	.	.	.	33.8*
CC(C)(C)/C(O)=C/c1nc2cc(Cl)ccc2oc1=O	-24.5%	-3.6%	-2.5%	28.2µM*	-7.0%	-2.0%	12*
CN(C)CCc1cc2c(c3c1ccc1ccccc13)OCO2	9.4%	i	-5.7%	?	?	115.9%	21.3*
COC(C(=O)C(O)C(C)O)C1Cc2cc3cc(OC4CC(OC5CC(O)C(O)C(C)O5)C(O)C(C)O4)c(C)c(O)c3c(O)c2C(=O)C1OC1CC(OC2CC(OC3CC(C)(O)C(O)C(C)O3)C(O)C(C)O2)C(O)C(C)O1 (stereo unspecified)	.	.	.	?	.	-2.3%	.
CC(C)Cc1ccc(S(=O)(=O)N2CCC(c3ccncc3)CC2)cc1	-12.1%	-0.8%	.	-9.4%	.	-4.1%	.
COc1cc(/C=C2\SC(=S)N(NC(=O)c3cccc(O)c3)C2=O)ccc1O	0.5%	-14.1%	.	?	17.0%	-16.6%	.
O=C1NC(=O)/C(=C/c2ccc(-c3cc(C(=O)O)ccc3Cl)o2)S1	-21.3%	?	.	20µM*	-20.1%	34.6%	37.9*
SMILES	GLS inh	PGK inhibitor	RECQ1 helicase	FEN1 inh-1	APEX1 inh	BLM helicase inh	FEN1 inh-2
CC(C)[C@H](CN(N=O)[C@@H](Cc1ccccc1)CN(C)N=O)N(CCc1ccccc1)N=O	1.9%	-14.9%	-9.3%	-21.1%	-6.7%	-8.7%	.
Cc1cc(C)c2nc3nc(C)c(C)cc3c(N)c2c1	-4.5%	2.9%	i	44.7µM*	-4.6%	185.5%	23.9*
COc1ccc(CCNC(=O)c2cc(Nc3ccccc3)nc3ccccc23)cc1OC	-6.9%	-5.0%	.	-6.5%	.	-6.5%	.
COc1ccccc1CNC(=O)COC(=O)c1ccc([N+](=O)[O-])o1	-0.1%	6.5%	.	?	?	.	30.1*
Cc1ccc2c(c1)sc1nc(-c3cc4ccccc4oc3=O)cn12	2.2%	.	.	14.8%	.	-4.0%	.
COc1ccc(COCC(O)CN2CCC(CN3C(=O)c4cccc5cccc(c45)C3=O)CC2)cc1OC (stereo unspecified)	9.2%	-0.5%	13.9%	?	-6.3%	127.3%	?
CCN(CC)c1ccc2nc3ccc(N)cc3[n+](-c3ccccc3)c2c1	-3.7%	?	.	44.7µM*	23.8µM*	.	47.8*
CSCC[C@H](NC(=O)[C@@H]1CCCN1C(=O)CNC(=O)[C@H](CCCCN)NC(=O)[C@H](Cc1cnc[nH]1)NC(=O)[C@H](CO)NC(=O)[C@H](CC(C)C)NC(=O)[C@H](CCCNC(=N)N)NC(=O)[C@@H]1CCCN1C(=O)[C@H](CCCNC(=N)N)NC(=O)[C@H](CCC(N)=O)NC(=O)[C@H](CCCNC(=N)N)NC(=O)[C@H](CCCNC(=N)N)NC(=O)[C@H](Cc1ccccc1)NC(=O)[C@@H](N)CCCCN)C(=O)N1CCC[C@H]1C(=O)N[C@@H](Cc1ccccc1)C(=O)O	.	.	26.4%	.	14.4%	-2.7%	.
O=C(CN1C(=O)N/C(=C\c2ccccc2OCc2ccc(C(=O)O)cc2)C1=O)Nc1ccc(F)cc1	0.0%	-11.2%	.	-28.3%	-36.5%	-15.0%	.
O=[N+]([O-])c1cccc(/C=N/NC2=NCCCCC2)c1	3.4%	-8.8%	3.4%	4.6%	-2.1%	2.4%	.
CCN1/C(=C/c2ccc3cc(C)ccc3[n+]2CC)Sc2cc(C)c(C)cc21	-0.7%	-0.4%	4.8%	31.6µM*	-5.2%	4.2%	4.78*
O=C1NC2c3c(Cl)sc(Cl)c3C(=O)C2O1 (stereo unspecified)	?	?	.	?	.	.	?
Cc1cccc(C)c1NC(=O)COC(=O)c1ccc([N+](=O)[O-])o1	-13.7%	i	-8.3%	?	?	-3.7%	13.5*
CC[C@@H]1OC(=O)C[C@H](O)[C@@H](C)[C@@H](O[C@H]2O[C@@H](C)[C@H](O[C@@H]3C[C@](C)(O)[C@H](O)[C@@H](C)O3)[C@@H](N(C)C)[C@@H]2O)[C@@H](C=O)C[C@@H](C)C(=O)/C=C/C(C)=C[C@@H]1CO[C@H]1O[C@@H](C)[C@H](O)[C@H](OC)[C@@H]1OC	21.4%	.	.	.	.	.	.
CC1(C)Cc2c(C#N)c(N3CCN(C(=O)c4ccco4)CC3)nc(-c3ccco3)c2CS1	?	-3.6%	-1.0%	?	6.7%	?	?
O=C(O)Cc1ccc(N=Nc2c(O)c(C(=O)O)cc3ccccc23)cc1	71.1%	?	?	50.1µM*	?	-18.4%	67.5*
O=C(OCC(=O)N1CCN(C(=O)c2ccco2)CC1)c1cc(-c2ccc(Cl)c(Cl)c2Cl)nc2ccccc12	?	-5.7%	-0.1%	-3.8%	17.2%	-6.5%	.

Compound activity (PubChem)
